# Source: PubChem BioAssay (Tox21)
# Inconclusive results are not listed. Entries that show only a call come without a potency. A number with no mark means an inactive call. Activity calls are given as the source filed them. The call rests on the fitted dose curve; in most records, active means well fitted cell-killing curve with a large enough effect in the repeat runs; inconclusive means weak or mixed curves, or effect the other way; inactive means flat fitted curve, though single readings scatter.
# What was measured:
# [1] = cAMP Responsive Elements (CRE) small molecule antagonists, cell-based qHTS assay: qHTS cell viability counter screen (AID 2060913); further: nearly all actives have a fitted effect of over 40% in size
# In short: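 Steps: cells plated and held 18 hrs at 37 C/5% CO2; compounds and NKH477 (0.25 uM final) added; 3 hrs incubation; reporter substrate read; CellTiter-Glo added to measure cytotoxicity by luminescence.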
# [2] = cAMP Responsive Elements (CRE) small molecule agonists, cell-based qHTS assay: qHTS cell viability counter screen (AID 2060914);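 further: viability read after 3 h of compound exposure; nearly all actives have a fitted effect of over 50% in size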
# In short: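 Cells are seeded and incubated 18 h, treated with compounds in DMSO for 3 h, read for the bla reporter, then given CellTiter-Glo; luminescence is measured after 30 min at room temperature.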
Compound,Potency [1],Potency [2]
Nc1ncnc2nc[nH]c12,inactive,inactive
N[C@H]1C(O)O[C@H](CO)[C@@H](O)[C@@H]1O (stereo partly specified),inactive,inactive
CC(C)Nc1cccnc1N1CCN(C(=O)c2cc3cc(NS(C)(=O)=O)ccc3[nH]2)CC1,inactive,inactive
Cc1ccnc(NS(=O)(=O)c2ccc(N)cc2)n1,inactive,inactive
C[C@@H]1CCN(C(=O)[C@H](CCCN=C(N)N)NS(=O)(=O)c2cccc3c2NC[C@H](C)C3)[C@@H](C(=O)O)C1,inactive,inactive
O=C=NC1CCC(CC2CCC(N=C=O)CC2)CC1 (stereo unspecified),inactive,inactive
CCC(=O)/C=C/C1C(C)=CCCC1(C)C (stereo unspecified),inactive,inactive
O=[N+]([O-])c1ccc(Oc2ccc([N+](=O)[O-])cc2)cc1,inactive,inactive
CC(CCc1ccc(O)cc1)NCCc1ccc(O)c(O)c1 (stereo unspecified),inactive,inactive
CCOC(=O)c1ccc(C2CCC(NC[C@H](O)COc3ccc(O)c(NS(C)(=O)=O)c3)CC2)cc1 (stereo partly specified),inactive,inactive
CC(O)(P(=O)(O)O)P(=O)(O)O,inactive,inactive
CCOC(=O)C1=NOC(c2ccccc2)(c2ccccc2)C1,inactive,inactive
CN1CC(=O)NC1=N,inactive,inactive
CCCCOC(=O)C(C)CC (stereo unspecified),inactive,inactive
CC1(C)O[C@H]2CC(=O)OC[C@]23[C@H]2CC[C@@]4(C)[C@H](c5ccoc5)OC(=O)[C@H]5O[C@]54[C@]2(C)C(=O)C[C@@H]13,inactive,inactive
C[C@@H](O[C@H]1OCCN(Cc2n[nH]c(=O)[nH]2)[C@H]1c1ccc(F)cc1)c1cc(C(F)(F)F)cc(C(F)(F)F)c1,inactive,inactive
CC(C)(C)C(=O)C(Oc1ccc(Cl)cc1)n1ccnc1 (stereo unspecified),inactive,inactive
CCN(Cc1cccc(S(=O)(=O)O)c1)c1ccccc1,inactive,inactive
CCOCCOCC,inactive,inactive
N#CC1(N)CCCCC1,inactive,inactive
Cc1cc(CC(=O)O)c(C)n1-c1ccc(Cl)cc1,inactive,inactive
O=C(Nc1ccc2c(O)c(N=Nc3ccc(N=Nc4ccc(S(=O)(=O)O)cc4)cc3)c(S(=O)(=O)O)cc2c1)c1ccccc1,inactive,inactive
COc1ccc(CCN(C)CCCC(C#N)(c2ccc(OC)c(OC)c2)C(C)C)cc1OC (stereo unspecified),inactive,inactive
CCCc1cc(C(N)=S)ccn1,inactive,inactive
CN1CCN(C)CC1,inactive,inactive
CNCc1cc(F)ccc1Oc1ccc(Cl)c(Cl)c1,inactive,inactive
CCCCOCCOC(=O)c1ccccc1C(=O)OCCOCCCC,inactive,inactive

Compound,Potency [1],Potency [2]
COc1ccc2c(c1)c(CC(=O)OCC(=O)O)c(C)n2C(=O)c1ccc(Cl)cc1,inactive,inactive
CC(C)CCCCCCCOC(=O)CCCCC(=O)OCCCCCCCC(C)C,inactive,inactive
CCCCCCCCOC(=O)CCCCCCCCC(=O)OCCCCCCCC,inactive,inactive
CC(C)S,inactive,inactive
CCc1nn(CCCN2CCN(c3cccc(Cl)c3)CC2)c(=O)n1CCOc1ccccc1,inactive,inactive
O=c1cc(O)c(Cl)c[nH]1,inactive,inactive
CCN(CC)CC(=O)Nc1c(C)cccc1C(=O)OC,inactive,inactive
CC(O)COCC(C)O (stereo unspecified),inactive,inactive
CCCCC(CC)COC(=O)CS (stereo unspecified),inactive,inactive
NNc1nc(-c2ccc(N)cc2)cs1,inactive,inactive
CC(C)(O)C(=O)c1ccc(OCCO)cc1,inactive,inactive
CC1=C(C=O)C(C)(C)CCC1,inactive,inactive
CCCOCC(C)O (stereo unspecified),inactive,inactive
c1cnc2c(c1)ccc1cccnc12,inactive,inactive
CC1(C)CCC[C@]2(C)[C@H]3CCO[C@]3(C)CC[C@@H]12,inactive,inactive
c1ccc(CCCc2ccccn2)cc1,inactive,inactive
O=C(OCC(COC(=O)c1ccccc1)(COC(=O)c1ccccc1)COC(=O)c1ccccc1)c1ccccc1,inactive,inactive
CCCC(CC)c1ccccc1 (stereo unspecified),inactive,inactive
Cc1nnc(C(=O)NC(C)(C)c2nc(C(=O)NCc3ccc(F)cc3)c(O)c(=O)n2C)o1,inactive,inactive
CC(C)=CCC/C(C)=C\CO,inactive,inactive
CCOC(=O)CC(CC(=O)OCC)(OC(C)=O)C(=O)OCC,inactive,inactive
CCCCOCCOC(=O)COc1ccc(Cl)cc1Cl,inactive,inactive
N/C(=N\N=C\c1ccc(Cl)cc1)N/N=C/c1ccc(Cl)cc1,inactive,inactive
C#CC(O)CCCCC (stereo unspecified),inactive,inactive
O=C(NCCO[N+](=O)[O-])c1cccnc1,inactive,inactive
CCOC(=O)Cn1c(=O)sc2cccc(Cl)c21,inactive,inactive
